Laboratory results: the supplement of paper PMC10105736
Values without a mark were called inactive.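 The calls were made as follows: active = MAPPIT score above the 99th percentile of random reference set scores in the same batch; inactive = at or below it.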

These substances were tested on sim (assay: MAPPIT interaction score (arbitrary units); higher = stronger binary interaction signal, active = hit call of the paper). Conditions: MAPPIT configuration: N-C; pair source set: Lit-BM-16.
Protocol: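 MAPPIT in HEK293T cells: Drosophila bait and prey ORFs (from the FlyBi ORF collection) were co-transfected in quadruplicate, with two wells stimulated by erythropoietin. Interaction-dependent JAK-STAT activation was read out with a STAT-responsive firefly luciferase reporter. Positive calls use the 99th percentile of random reference set (RRS) scores within each batch […]. Batches Dvs01 and Dvs02 used the N-N configuration and Dvs04 the N-C configuration. Pairs come from FlyBi screens, CuraGen, DPiM, Finley Y2H, Lit-BM-16, Lit-BS-16 and RRS.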
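Also: HEK293T cells with Epo stimulation, STAT-responsive firefly luciferase reporter, fold induction versus unstimulated cells divided by the larger fold induction of two negative controls lacking either bait or prey.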

Sequence of tgo (chain, as listed by the source): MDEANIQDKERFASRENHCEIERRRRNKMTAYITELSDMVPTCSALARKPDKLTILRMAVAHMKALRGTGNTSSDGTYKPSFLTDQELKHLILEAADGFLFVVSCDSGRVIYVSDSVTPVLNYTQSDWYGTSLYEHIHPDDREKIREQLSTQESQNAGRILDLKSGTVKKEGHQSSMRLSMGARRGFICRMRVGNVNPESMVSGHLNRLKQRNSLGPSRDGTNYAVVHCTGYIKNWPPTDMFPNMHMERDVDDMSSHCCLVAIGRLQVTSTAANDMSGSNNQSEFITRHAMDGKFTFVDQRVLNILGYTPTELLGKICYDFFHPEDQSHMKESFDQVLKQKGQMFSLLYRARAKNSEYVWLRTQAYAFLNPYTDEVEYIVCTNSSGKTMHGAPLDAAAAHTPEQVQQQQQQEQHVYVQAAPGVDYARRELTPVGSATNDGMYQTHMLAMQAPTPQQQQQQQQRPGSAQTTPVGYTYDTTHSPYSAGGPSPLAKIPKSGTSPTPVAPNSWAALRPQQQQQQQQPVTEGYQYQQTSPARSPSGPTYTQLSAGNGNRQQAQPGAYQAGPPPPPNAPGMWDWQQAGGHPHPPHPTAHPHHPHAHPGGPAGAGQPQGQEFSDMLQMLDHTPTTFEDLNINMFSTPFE

| Substance | MAPPIT interaction score |
| --- | --- |
| tgo | 2.23 |

Same assay, conditions: MAPPIT configuration: N-N; pair source set: Lit-BM-16

| Substance | MAPPIT interaction score |
| --- | --- |
| tgo | 1.37 |
